# Compound activity from PubChem BioAssay.
# RGS8-Gao – RGS8-Galphao binding modulators, primary screen, biochemical, multiplexed bead flow cytometry. Guanine nucleotide-binding protein G(o) subunit alpha (Homo sapiens), P09471. actives lie on both sides. response (percent of control binding), % at 10 µM. actives 0.34% (n = 220,000). AID 1423, 2008; in the data active = response below about 60% or above about 140%; inactive = in between;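 note: Galphao activated as the GDP aluminium fluoride complex binding bead-coupled RGS8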
# Target sequence (P09471 whole entry, looked up): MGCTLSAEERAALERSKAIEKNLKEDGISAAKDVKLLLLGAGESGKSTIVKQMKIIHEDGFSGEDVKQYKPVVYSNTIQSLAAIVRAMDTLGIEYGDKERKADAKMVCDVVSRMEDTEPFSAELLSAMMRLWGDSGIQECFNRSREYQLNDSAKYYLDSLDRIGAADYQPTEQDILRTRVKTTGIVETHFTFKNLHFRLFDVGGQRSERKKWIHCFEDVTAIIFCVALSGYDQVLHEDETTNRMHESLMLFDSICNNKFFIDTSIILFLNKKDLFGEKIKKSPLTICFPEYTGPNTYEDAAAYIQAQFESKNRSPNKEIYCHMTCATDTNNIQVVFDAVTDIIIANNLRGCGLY
# RGS16-Gao HTS – modulators of RGS16 binding to Galphao, primary screen, biochemical, human proteins, multiplexed bead flow cytometry; Regulator of G-protein signaling 16 (Homo sapiens) + Guanine nucleotide-binding protein …; bead-based flow cytometry RGS16-Galphao binding, fluorescence; actives lie on both sides; binding response (% of control), % at 10 µM; actives 0.38% (n = 220,000); AID 1441, 2008;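 note: Galphao activated by GDP with aluminum fluoride before binding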
# RGS4-Gao reg – modulators of RGS4 binding to Galphao, primary screen, biochemical, multiplexed bead flow cytometry. binding response (% of control), % at 10 µM. actives 0.33% (n = 220,000). AID 1415, 2008. actives lie on both sides. Guanine nucleotide-binding protein G(o) subunit alpha (Homo sapiens), P09471; in the data active = binding response below about 49% or above about 150%; inactive = in between;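 note: fluorescent Galphao activated with aluminum fluoride binding bead-coupled RGS4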
# GSH bead fluor – compound fluorescence on glutathione beads, profiling panel, artefact control, biophysical, 488/530 nm, flow cytometry; GSH beads flow cytometry, compound fluorescence 488/530 nm; active compounds read high; fluorescence (KMESF) at 10 µM; actives 0.25% (n = 190,000); in the data active = fluorescence above about 89;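 note: glutathione beads carrying GST-tagged Bcl family fusion proteins plus one bare bead set; values are compound well signal with DMSO vehicle wells as background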
# Avidin fluor – green autofluorescence of compounds with avidin beads – biophysical, 488/530 nm, flow cytometry, artefact control, profiling panel | fluorescence (KMESF) at 10 µM | compound fluorescence 488/530 nm; active compounds read high | actives 0.38% (n = 220,000) | AID 1775, 2009; in the data active = fluorescence above about 47
# RGS7-Gao – RGS7-Galphao binding modulators, primary screen, biochemical, multiplexed bead flow cytometry. actives lie on both sides. binding response (% of control), % at 10 µM. actives 0.35% (n = 220,000). AID 1439, 2008; in the data active = binding response below about 49% or above about 150%; inconclusive = no clear call, values can overlap the other calls; inactive = in between;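 note: fluorescent Galphao held in activated GDP-AlF4 state binding bead-coupled RGS7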
# RGS4-Gao HTS – modulators of RGS–Galpha-o binding, primary screen, biochemical, multiplexed beads, flow cytometry, RGS4/7/8/16/19 | shares compounds with RGS16-Gao HTS | multiplexed bead flow cytometry | RGS4–Galpha-o binding response, % at 10 µM | actives 99% (n = 1,600) | AID 1504, 2009;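 note: fluorescently labeled Galpha-o bound to GDP with aluminium fluoride binding biotinylated RGS beads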
# Target sequence (P09471 whole entry, looked up): as above
# Target sequence (P49798 whole entry, looked up): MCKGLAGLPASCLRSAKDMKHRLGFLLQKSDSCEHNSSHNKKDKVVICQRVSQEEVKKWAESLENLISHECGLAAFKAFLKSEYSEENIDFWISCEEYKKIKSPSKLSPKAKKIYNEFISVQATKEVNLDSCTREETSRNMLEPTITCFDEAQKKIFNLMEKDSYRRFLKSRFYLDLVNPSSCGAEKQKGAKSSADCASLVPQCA
# Avidin counter – disruption of biotin probe capture by avidin, counter-screen for RGS protein interaction modulators, biochemical, flow cytometry, bead-based. shares compounds with RGS16-Gao HTS. streptavidin beads, fluorescein-biotin binding. inhibition, % at 10 µM. 1,700 tested, under 10 active. AID 1783, 2009;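 active = inhibition above 50%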;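 note: median green fluorescence of gated singlet beads compared with DMSO control wells; 0% = DMSO wells and 100% = complete loss of bead fluorescence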
# RGS8-Gao confirm – RGS8-Galphao binding modulators, confirmation, biochemical, multiplexed bead flow cytometry, single concentration. shares compounds with RGS16-Gao HTS. bead-based flow cytometry RGS8-Galphao binding, fluorescence; actives lie on both sides. binding response (% of control), % at 10 µM. actives 3% (n = 1,700). AID 1836, 2009; in the data active = binding response below about 72% or above about 130%; inactive = in between;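 note: Galphao activated as GDP AlF4 complex before binding bead RGS8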
# RGS7-Gao single – RGS7-Galphao binding modulators, confirmation, biochemical, multiplexed bead flow cytometry, single concentration; shares compounds with RGS16-Gao HTS; bead-based flow cytometry RGS7-Galphao binding; actives lie on both sides; response (percent of control binding), % at 10 µM; actives 7.8% (n = 1,700); in the data active = response below about 75% or above about 130%; inactive = in between;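 note: fluorescent Galphao activated with GDP and aluminum fluoride binding bead-coupled RGS7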
# RGS16-Gao conf – modulators of RGS16-Galphao protein binding, confirmation, biochemical, single concentration, multiplexed bead flow cytometry | shares compounds with RGS16-Gao HTS | bead-based flow cytometry; actives lie on both sides | response (% of control binding), % at 10 µM | actives 4% (n = 1,700) | AID 1838, 2009; in the data active = response below about 74% or above about 130%; inactive = in between;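 note: Galphao activated as the GDP aluminium fluoride complex binding bead-coupled RGS16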
# RGS4-Gao confirm – modulators of RGS4-Galphao protein binding, confirmation, biochemical, single concentration, multiplexed bead flow cytometry; actives lie on both sides; AID 1840, 2009; actives 4% (n = 1,700); binding response (% of control), % at 10 µM; shares compounds with RGS16-Gao HTS; in the data active = binding response below about 74% or above about 130%; inactive = in between
# RGS19-Gao single – regulators of RGS19-Galphao binding, confirmation, biochemical, single point, multiplexed bead flow cytometry; bead-based flow cytometry RGS19-Galphao binding; actives lie on both sides; actives 5% (n = 1,700); response (percent of control binding), % at 10 µM; shares compounds with RGS16-Gao HTS; in the data active = response below about 50% or above about 160%; inactive = in between;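 note: 100% = no compound control and 0% = blank background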
# Numbers without * were called inactive; i = inactive; ? = inconclusive; . = no result shown; [ ] = dose if it differs, or a comment. A selection: hits, their analogues and other compounds. The true share with any hit is near 1.2%. Unless noted, the rule behind the calls is not given here.
SMILES,RGS8-Gao,RGS16-Gao HTS,RGS4-Gao reg,GSH bead fluor,Avidin fluor,RGS7-Gao,RGS4-Gao HTS,Avidin counter,RGS8-Gao confirm,RGS7-Gao single,RGS16-Gao conf,RGS4-Gao confirm,RGS19-Gao single
COc1ccccc1CNC(=O)CN(C)S(=O)(=O)c1cccc2cccnc12,102.9,102.8,103.2,.,6,?,.,.,.,.,.,.,.
CC(=O)c1ccc(-n2nncc2-c2ccc([N+](=O)[O-])cc2)cc1,101.4,98.8,99.3,8,11,?,.,.,.,.,.,.,.
Cc1cc(S(N)(=O)=O)c(N)c(S(N)(=O)=O)c1,102.6,100.5,102.0,.,6,?,.,.,.,.,.,.,.
Cc1ccc(-n2c(C)n[nH]c2=S)cc1,118.2,183.3*[activator],114.5,9,16,118.8,114.5*,0.6,110.9,130.0*[activator],108.0,111.2,114.0
COc1ccc(NC(=O)Cn2c(NCC(C)O)nc3ccccc32)cc1Cl (centres undefined),107.3,111.4,109.9,27,11,113.9,.,.,.,.,.,.,.
O=[N+]([O-])c1cccc(/C=N/NS(=O)(=O)c2ccccc2)c1,102.1,103.6,104.5,14,7,103.5,.,.,.,.,.,.,.
COc1ccc(S(=O)(=O)Nc2cc(Sc3ncn[nH]3)c(O)c3ccccc23)cc1,61.0,11.2*,72.5,28,2,77.1,72.5*,.,.,.,.,.,.
COc1cc(CCCN2C(=S)NC[C@@H]2CC2CCCCC2)cc(OC)c1OC,103.7,103.5,104.1,.,15,?,.,.,.,.,.,.,.
Cn1c(NNC(=O)C(c2ccccc2)c2ccccc2)cc(=O)n(C)c1=O,78.1,30.4,91.6,17,6,85.4,.,.,.,.,.,.,.
Cc1ccccc1C(=O)Oc1cc(N)n(S(=O)(=O)c2ccccc2)n1,98.0,92.1,97.7,10,6,96.3,.,.,.,.,.,.,.
C=CCn1c(CCNC(=O)c2ccccc2F)nnc1SCc1nc2ccccc2c(=O)[nH]1,98.1,99.2,100.1,35,13,99.7,.,.,.,.,.,.,.
COc1ccc(-c2cnn(-c3ccccc3)c2N)cc1OC,100.2,87.1,97.9,20,15,100.7,.,.,.,.,.,.,.
Cc1ccccc1-c1nc(CN(Cc2c(C)nn(C)c2C)C2CC2)c(C)o1,100.3,102.5,98.1,21,11,105.4,.,.,.,.,.,.,.
O=c1cc(CSc2nnc(COc3ccccc3)n2-c2ccccc2)c2ccccc2[nH]1,103.7,27.6,-75.7*,14,-2,-15.3*,.,-2.2,100.1,90.7,98.6,95.6,90.6
Cc1ncsc1CCOC(=O)C1C2CC3CC(C2)CC1C3 (centres undefined),72.5,21.6*,91.9,9,1,93.7,91.9*,1.8,99.9,95.2,94.2,93.3,104.7
COc1ccc(N=C(N(C)C)P(=O)(N(C)C)N(C)C)cc1,150.5*[activator],i,138.3,39,3,125.8,138.3*,0.8,101.5,100.3,105.0,102.7,111.3
CCCCCNCc1ccc(OCc2ccc(Cl)nc2)c(OC)c1,132.0,265.6*[activator],116.1,10,25,124.9,116.1*,-1.7,101.8,94.9,102.7,100.9,112.7
CCCCOC(=O)C(NC(=O)c1ccccc1)=C(C)C,5.2*,-33.0*,-35.7*,33,.,-15.8*,.,-1.7,101.6,101.3,104.6,98.3,95.2
Cc1cc2cc3c(cc2nc1SCC(=O)Nc1nc(C)c(C)s1)OCO3,107.7,213.3,164.5*[activator],59,10,121.0,.,i,101.0,109.5,105.3,102.8,133.9
COc1cccc(/C=N/n2c(N)c(S(=O)(=O)c3cccs3)c3nc4ccccc4nc32)c1,101.1,99.8,99.9,53,7,101.1,.,.,.,.,.,.,.
COc1cc2c(cc1OC)CN(C(=O)/C=C/c1cccs1)CC2,97.9,105.1,101.4,.,8,?,.,.,.,.,.,.,.
CCOC(=O)C(NC(=O)c1ccccc1)=C(C)C,104.5,102.6,103.2,47,6,101.7,.,.,.,.,.,.,.
CC(=O)c1sc2nc(-c3cccs3)cc(C(F)(F)F)c2c1N,98.3,94.6,95.2,28,25,100.3,.,.,.,.,.,.,.
CCCCNC(=O)NS(=O)(=O)c1ccc(NC(=O)C(NC(N)=O)C(C)CC)cc1 (centres undefined),101.5,101.6,100.5,.,7,?,.,.,.,.,.,.,.
CCOc1ccc(N2C(=O)CC(Sc3nc(C)cc(C)n3)C2=O)cc1 (centres undefined),103.5,99.1,104.0,17,6,105.0,.,.,.,.,.,.,.
COc1ccc(Oc2c(O)c3ccccc3n(C)c2=O)cc1,9.0*,-92.1,9.1*,11,-2,16.8*,.,-3.0,98.7,97.3,97.4,97.2,100.6
CCCCN(C)C(=O)Cn1cnc2sc(C)cc2c1=O,97.6,114.0,109.4,21,110*,154.9*[activator],109.4*,.,.,.,.,.,.
Cn1c(SCC(=O)c2ccccc2)nnc1-c1cccc(N)c1,88.7,-92.5*,59.6,47,-2,77.2,59.6*,-1.3,103.7,107.7,106.0,105.5,104.7
